Data as given in PubChem BioAssay AID1259421 (Broad Institute, 2018).
Several values for one entry are separate records, joined by “and”; a condition that tells them apart may be missing. Identical values can stand only once. Hit rate of the full screen: of about 6,400 compounds, about 610 (9.5%) were called active. This excerpt belongs to a sample that is enriched for actives. Values without a mark were called inactive. No stated cut-off is given here; in the data, active means activity change below about -70%; inconclusive means no clear call, values can overlap the other calls; inactive means above that.

Assay: T. gondii ME49Luc in HeLa cells, luciferase assay, 72 h, no IFN-y (AID 1259421)
Conditions: hits give low values, concentration not given here
c1cc2c(c(N3CCNCC3)c1)OCCO2 showed an activity change, negative = inhibition of -0.0388%. Work on CCN(CC)Cc1nccn1-c1ccc([N+](=O)[O-])cc1C(=O)c1ccccc1Cl yielded an activity change, negative = inhibition of -2.08%. With CO[C@H]1[C@H](O)[C@@H](O[C@H]2CC[C@]3(C=O)C4CC[C@]5(C)[C@@H](C6=CC(=O)OC6)CC[C@]5(O)C4CC[C@@H]3C2)O[C@@H](C)[C@@H]1O (some centres undefined) the activity change, negative = inhibition was -88% (active). Work on C=CC[C@@]1(O)CC[C@H]2[C@@H]3CCC4=CC(=O)CCC4=C3C=C[C@@]21C yielded an activity change, negative = inhibition of 9.86%. For C#C[C@]1(O)C=C[C@H]2[C@@H]3CCC4=CC(=O)CC[C@@H]4[C@H]3CC[C@@]21CC, the activity change, negative = inhibition was -40.4%. For O=c1cccc2n1C[C@H]1CNCC2C1, the activity change, negative = inhibition was 4.99%. For COc1ccc2c(c1O)-c1cc(O)cc3c1[C@@H](C2)N(C)CC3, the activity change, negative = inhibition was -5.61%. In the case of C[C@]12CCC(=O)C=C1CCC1C2CC[C@@]2(C)C1CC[C@H]2O (some centres undefined), the activity change, negative = inhibition is reported as 2.85%. In the case of CCCCCCC(=O)O[C@H]1CC[C@H]2[C@@H]3CCC4=CC(=O)CC[C@]4(C)[C@H]3CC[C@]12C, the activity change, negative = inhibition is reported as -77% (active). C=C(C)C1Cc2c(ccc3c(=O)c4c(oc23)COc2cc(OC)c(OC)cc2-4)O1 (centres undefined) showed an activity change, negative = inhibition of -1.04%. Molecule CN(C)[C@@H]1C(=O)C(C(N)=O)C(=O)[C@@]2(O)C(=O)C3C(=O)c4c(O)cccc4[C@@](C)(O)C3[C@H](O)C12 (some centres undefined) has an activity change, negative = inhibition of -0.0524%. In the case of CC(=O)OC1CC[C@@]2(C)C(CCC3C2CC[C@]2(C)C(C4=CC(=O)OC4)C(OC(C)=O)CC32O)C1 (some centres undefined), the activity change, negative = inhibition is reported as -91.6% (active). Work on C#CCN1C(C)=C(C(=O)CCO)C(c2cccc(-n3oo3)c2)C(C(=O)OC)=C1C (centres undefined) yielded an activity change, negative = inhibition of 11.7%. In the case of CC1(C)CC(O)CC(C)(C)N1O, the activity change, negative = inhibition is reported as 8.37% and 5.38% and 2.68%. With C[C@]12CCC3C(CC[C@]4(O)C[C@@H](O)CC[C@]34C=O)[C@@]1(O)CCC2C1=CC(=O)OC1 (some centres undefined) the activity change, negative = inhibition was -72.5% (active) and -88.8% (active). In the case of c1ccc(CCCN2CCN(CCOC(c3ccccc3)c3ccccc3)CC2)cc1, the activity change, negative = inhibition is reported as -51.1% and -1.58%. Molecule CSCCC(NC(=O)C(Cc1ccccc1)NC(=O)CNC(=O)CNC(=O)C(N)Cc1ccc(O)cc1)C(=O)O (centres undefined) has an activity change, negative = inhibition of 10.2%. With C/C(=C\c1csc(C)n1)[C@@H]1C[C@@H]2O[C@@H]2CCC[C@H](C)[C@H](O)[C@@H](C)C(=O)C(C)(C)[C@@H](O)CC(=O)O1 the activity change, negative = inhibition was -69.4%. For Oc1cc(Cl)ccc1Oc1ccc(Cl)cc1Cl, the activity change, negative = inhibition was -80.6% (active) and -88.3% (active). With c1ccc(CC(c2ccccc2)N2CCCCC2)cc1 (centres undefined) the activity change, negative = inhibition was 9.17% and 15.7%. CN1C[C@@H](NS(=O)(=O)N(C)C)C[C@@H]2c3cccc4c3c(cn4C)C[C@H]21 showed an activity change, negative = inhibition of 14.9%. For C[C@H]1CCC/C=C/[C@@H]2C[C@H](O)C[C@H]2[C@H](O)/C=C/C(=O)O1, the activity change, negative = inhibition was -94.5% (active). In the case of CC(C)=CC1C(C(=O)OCc2coc(Cc3ccccc3)c2)C1(C)C (centres undefined), the activity change, negative = inhibition is reported as 19.4%. Molecule CC1(C)C(=O)N(c2ccc(C#N)c(C(F)(F)F)c2)C(=O)N1CCCCO has an activity change, negative = inhibition of 4.23%. For O=C1c2ccccc2C(=O)c2ccccc21, the activity change, negative = inhibition was -6.04%. COC1=CC(=O)OC(/C=C/c2ccccc2)C1 (centres undefined) gave an activity change, negative = inhibition of 9.89%. In the case of CC(C)(C)NCC(O)COc1cccc2[nH]c(C#N)cc12 (centres undefined), the activity change, negative = inhibition is reported as -74.6% (active). In the case of C[C@@H]1O[C@@H](O[C@H]2C[C@@H](O)[C@]3(CO)C4C(CC[C@]3(O)C2)[C@@]2(O)CC[C@H](C3=CC(=O)OC3)[C@@]2(C)C[C@H]4O)[C@H](O)[C@H](O)[C@H]1O (some centres undefined), the activity change, negative = inhibition is reported as -88.6% (active). In the case of CN(C)CCNc1nc2cc(O)ccc2c2c1C(=O)c1ccccc1-2, the activity change, negative = inhibition is reported as -85.6% (active). Work on Cc1o[nH]c(=O)c1C[C@H](N)C(=O)O yielded an activity change, negative = inhibition of 13.1%. Molecule CCc1cccc(CC)c1NC1=NCCN1 has an activity change, negative = inhibition of 5.66%. For COc1ccc2c(c1OC)CN1CCc3cc4c(cc3C1C2)OCO4 (centres undefined), the activity change, negative = inhibition was 15.2%. C[C@]12CC[C@H](O)C[C@@H]1CC[C@@H]1[C@H]2CC[C@]2(C)C(=O)CC[C@@H]12 showed an activity change, negative = inhibition of 6.71%. CNc1ccccc1C(=O)O gave an activity change, negative = inhibition of -1.44%. With Cc1c2ccncc2c(C)c2c1[nH]c1ccccc12 the activity change, negative = inhibition was -83.1% (active). Molecule COC[C@H]1OC(=O)c2coc3c2[C@@]1(C)C1=C(C3=O)C2CCC(=O)[C@@]2(C)C[C@H]1OC(C)=O (some centres undefined) has an activity change, negative = inhibition of -5.28%. C[C@]12C[C@H]3S[C@H]3C[C@@H]1CC[C@@H]1[C@@H]2CC[C@]2(C)[C@@H](O)CC[C@@H]12 showed an activity change, negative = inhibition of -16.5%. In the case of NC(=O)c1cn(C2OC(CO)[C@H](O)[C@@H]2O)c2ncnc(N)c12 (some centres undefined), the activity change, negative = inhibition is reported as -91.9% (active). C[C@@H]1CC[C@@]2(OC1)O[C@H]1C[C@H]3[C@@H]4CC=C5C[C@H](O[C@@H]6O[C@@H](CO)[C@@H](O[C@@H]7O[C@@H](C)[C@H](O)[C@@H](O)[C@@H]7O)[C@H](O)[C@H]6O[C@@H]6O[C@@H](C)[C@H](O)[C@@H](O)[C@H]6O)CC[C@]5(C)[C@@H]4CC[C@]3(C)[C@@H]1[C@H]2C showed an activity change, negative = inhibition of -18.3%. In the case of CC(C)c1ccc2c(c1O)CC[C@H]1C3=C(CC[C@]21C)C(=O)OC3, the activity change, negative = inhibition is reported as 0.532%. C[C@@H]1CN(Cc2ccc(F)cc2)CCN1C(=O)COc1ccc(Cl)cc1NC(N)=O gave an activity change, negative = inhibition of -3.05%. With O=C1NC(=O)c2c1c1c3ccccc3[nH]c1c1[nH]c3ccccc3c21 the activity change, negative = inhibition was -28.7% and -11.9%. Work on Cc1nccc2c1[nH]c1ccccc12 yielded an activity change, negative = inhibition of 1.21%. Molecule NC(=O)CS(=O)C(c1ccccc1)c1ccccc1 (centres undefined) has an activity change, negative = inhibition of -1.56%. In the case of CC(=O)O[C@H]1C[C@@H](OC(C)=O)C(C)(C)C2C[C@@H](OC(C)=O)[C@]3(C)C(CC[C@@]4(C)[C@H](c5ccoc5)C(=O)[C@H]5O[C@]543)[C@]21C (some centres undefined), the activity change, negative = inhibition is reported as 11.1%. For CN1CC[C@@H]2CN3CCc4cccc(c43)[C@@H]2C1, the activity change, negative = inhibition was 3.72%. For O=C1CC2OCC=C3CN4CC[C@]56c7ccccc7N1C5[C@H]2[C@H]3CC46 (some centres undefined), the activity change, negative = inhibition was 15.9% and 2.19%. For Cc1[nH]c2ccc(Cl)cc2c1C1=CCNCC1, the activity change, negative = inhibition was 8.93% and 11.2%. O=C(O)C(=O)CBr showed an activity change, negative = inhibition of -21.8%. With O=C1CCCC2C3CC(CN12)[C@@H]1CCCCN1C3 (some centres undefined) the activity change, negative = inhibition was 14.8% and -1%. OC1(c2ccc(Cl)cc2)c2ccccc2C2=NCCN21 (centres undefined) gave an activity change, negative = inhibition of 22.1%. For O=C(Nc1ccncc1)C(=O)c1cn(Cc2ccc(Cl)cc2)c2ccccc12, the activity change, negative = inhibition was -75.2% (active). For C[C@]12CC/C(=N\OCCN)C[C@@H]1C(=O)C[C@@H]1[C@@H]2CC[C@]2(C)C(=O)CC[C@@H]12, the activity change, negative = inhibition was 14.1%. For CN1C(=O)C(O)N=C(c2ccccc2)c2cc(Cl)ccc21 (centres undefined), the activity change, negative = inhibition was 18.5%.
